Here are results for 40 sequences from the OligoGym collection.
Also: reference of the scale not given here.

One test has as its target CAMK2N1. Kind of test: pooled miR-30 sensor sort-seq; sequence = guide strand. The note with it: shRNA.
AATAACAACCCGCTTGCTCCGG returned a sensor-assay potency score (higher = more potent) of -0.79.

The sequence TTCAATAACAACCCGCTTGCTC registered a sensor-assay potency score (higher = more potent) of 0.0759.

In the case of TCATCTTCAATAACAACCCGCT, the sensor-assay potency score (higher = more potent) was determined as 0.215.

Turning to TATCATCTTCAATAACAACCCG, the sensor-assay potency score (higher = more potent) was -0.355.

ATCATCTTCAATAACAACCCGC: the sensor-assay potency score (higher = more potent) is -0.379.

Turning to ATAACAACCCGCTTGCTCCGGC, the sensor-assay potency score (higher = more potent) was -0.269.

In the next test the target is CAMKV. The test is described as above. The note with it: shRNA.
TAACACAAATAACAGGGTCTTA: the sensor-assay potency score (higher = more potent) is -0.811.

In turn, TTGCTTGTGTCTCGCTCCGAGT gave a sensor-assay potency score (higher = more potent) of -1.54.

On to TATCTGTCAGTCACCTCCGATG, for which the sensor-assay potency score (higher = more potent) is -0.879.

For TTTCATTGTTGAACTGAGCAGA, the sensor-assay potency score (higher = more potent) amounted to 0.188.

In turn, TTGAACTGAGCAGAAAATCTGC displayed a sensor-assay potency score (higher = more potent) of 0.22.

In turn, TTGCCTGTCGTCTTGTCCTTGG returned a sensor-assay potency score (higher = more potent) of -0.405.

With TTAAACATACTGCCCTACCTTT, the sensor-assay potency score (higher = more potent) was -0.684.

ATATCTGTCAGTCACCTCCGAT: the sensor-assay potency score (higher = more potent) is -0.99.

TTCTGGAACTTCTTGCAGGTGT returned a sensor-assay potency score (higher = more potent) of -0.129.

Consider TCACTGATGACAATCTTCGAGT, for which the sensor-assay potency score (higher = more potent) was -1.01.

For the sequence TATAGTTCTTCTTGTCGCCCAG, the sensor-assay potency score (higher = more potent) is -0.36.

The sequence TTATAGTTCTTCTTGTCGCCCA showed a sensor-assay potency score (higher = more potent) of 0.464.

The target in the next test is CAMSAP1L1. Described as above. The note with it: shRNA.
In turn, TTGTTCATGACAACAGAGCTTA came in with a sensor-assay potency score (higher = more potent) of 0.195.

For the sequence TTATCCAGTACATGACAGCGTC, the sensor-assay potency score (higher = more potent) was -0.641.

On to TTCAACAGGTACATCAGCCTTT, for which the sensor-assay potency score (higher = more potent) amounted to 0.426.

TTTTGCAGCATCACTCTTGAGA came in with a sensor-assay potency score (higher = more potent) of -0.108.

TACACTCTCGTTATCACCCGTG returned a sensor-assay potency score (higher = more potent) of 0.34.

As to TACTTTTTCTATACTGACCATT, the sensor-assay potency score (higher = more potent) is -0.4.

Take TTGATTTCTTCAGTTTCTGGGC: the sensor-assay potency score (higher = more potent) is -0.439.

Turning to TTCTGCTTTTTGATCATCCTTA, the sensor-assay potency score (higher = more potent) was -0.157.

In turn, TACTGTATCCATATCTTCCATT came in with a sensor-assay potency score (higher = more potent) of -0.745.

In the case of TTCACCACTTCAAACCACCAGA, the sensor-assay potency score (higher = more potent) is -0.595.

Consider TTGTATTATGTGCTTATTGGAT, for which the sensor-assay potency score (higher = more potent) is -0.942.

In another test the target is CAPNS2. Described as above. The note with it: shRNA.
As to TATACTGAGCTGCTGCAGCCTC, the sensor-assay potency score (higher = more potent) is -0.467.

For ATACTGCTTATAAACACACTGC, the sensor-assay potency score (higher = more potent) was -0.451.

On to TAAAATTCACAATTCCTCCAAC, for which the sensor-assay potency score (higher = more potent) is -0.361.

In the case of ATGACAGACACAATGCTCCGGC, the sensor-assay potency score (higher = more potent) was -0.17.

As for TTTGTTGAGAATATTCATCAGA, the sensor-assay potency score (higher = more potent) is -0.0355.

TTGATAGACACTTGAATCAGGC displayed a sensor-assay potency score (higher = more potent) of -0.108.

As to TATCTCCATCTTCATTAGCATA, the sensor-assay potency score (higher = more potent) is -1.87.

On to TAATTCAGCAGTAAAAGGCAGC, for which the sensor-assay potency score (higher = more potent) is -0.377.

Take TCTATCTCTATCCAGAGACTTG: the sensor-assay potency score (higher = more potent) was -1.33.

Sequence TAAAATCCATATCTCCATCTTC returned a sensor-assay potency score (higher = more potent) of -0.0154.

In turn, TAGACACTTGAATCAGGCCATC came in with a sensor-assay potency score (higher = more potent) of -1.43.
